# Measurements published in ChEMBL document CHEMBL1961873, “Compounds: GSK PKIS; Assays: Nanosyn kinase panel” (2012).
# Tests used:
# [1] = system: Tyrosine-protein kinase ABL1 (Homo sapiens), P00519 [T315I]; details: at 1 µM
# [2] = system: Tyrosine-protein kinase ABL1 (Homo sapiens), P00519 [Y253F]; details: at 0.1 µM
# [3] = system: Tyrosine-protein kinase ABL1 (Homo sapiens), P00519 [Y253F]; details: at 1 µM
# [4] = molecular target: Tyrosine-protein kinase ABL1 (Homo sapiens) (UniProt P00519); details: at 0.1 µM
# [5] = molecular target: Tyrosine-protein kinase ABL1 (Homo sapiens) (UniProt P00519); details: at 1 µM
# [6] = molecular target: ALK tyrosine kinase receptor (Homo sapiens) (UniProt Q9UM73); details: at 0.1 µM
# [7] = molecular target: ALK tyrosine kinase receptor (Homo sapiens) (UniProt Q9UM73); details: at 1 µM
# [8] = molecular target: Tyrosine-protein kinase ABL2 (Homo sapiens) (UniProt P42684); details: at 0.1 µM
# [9] = molecular target: Tyrosine-protein kinase ABL2 (Homo sapiens) (UniProt P42684); details: at 1 µM
# [10] = molecular target: Tyrosine-protein kinase receptor UFO (Homo sapiens) (UniProt P30530); details: at 0.1 µM;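 also: values are mean percent inhibition of AXL from the GSK PKIS screen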
# Tyrosine-protein kinase receptor UFO (Homo sapiens), sequence (P30530 whole entry): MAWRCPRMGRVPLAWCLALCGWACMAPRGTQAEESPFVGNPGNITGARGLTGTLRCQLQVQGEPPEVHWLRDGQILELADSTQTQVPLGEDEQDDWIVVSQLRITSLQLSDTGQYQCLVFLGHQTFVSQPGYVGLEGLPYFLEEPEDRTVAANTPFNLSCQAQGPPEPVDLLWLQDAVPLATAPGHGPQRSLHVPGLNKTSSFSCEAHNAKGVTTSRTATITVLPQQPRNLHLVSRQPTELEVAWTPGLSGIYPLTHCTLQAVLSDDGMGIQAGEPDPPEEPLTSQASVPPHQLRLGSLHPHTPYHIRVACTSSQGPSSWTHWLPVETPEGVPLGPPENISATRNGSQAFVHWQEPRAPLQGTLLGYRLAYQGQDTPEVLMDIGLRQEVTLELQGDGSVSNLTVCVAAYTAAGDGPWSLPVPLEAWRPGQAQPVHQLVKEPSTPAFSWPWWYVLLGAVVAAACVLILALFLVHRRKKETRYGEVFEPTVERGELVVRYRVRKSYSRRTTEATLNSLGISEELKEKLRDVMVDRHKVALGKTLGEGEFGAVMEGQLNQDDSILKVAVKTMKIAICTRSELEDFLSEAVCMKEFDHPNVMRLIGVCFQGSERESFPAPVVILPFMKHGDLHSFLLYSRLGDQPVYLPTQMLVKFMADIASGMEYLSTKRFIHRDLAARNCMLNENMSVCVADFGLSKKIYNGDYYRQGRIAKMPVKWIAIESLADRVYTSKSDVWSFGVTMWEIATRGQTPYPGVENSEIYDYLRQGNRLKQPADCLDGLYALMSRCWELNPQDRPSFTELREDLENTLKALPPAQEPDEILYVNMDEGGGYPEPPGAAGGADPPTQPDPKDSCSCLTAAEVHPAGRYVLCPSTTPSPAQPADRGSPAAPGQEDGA
# ALK tyrosine kinase receptor (Homo sapiens), sequence (Q9UM73 19-1620 limits assumed): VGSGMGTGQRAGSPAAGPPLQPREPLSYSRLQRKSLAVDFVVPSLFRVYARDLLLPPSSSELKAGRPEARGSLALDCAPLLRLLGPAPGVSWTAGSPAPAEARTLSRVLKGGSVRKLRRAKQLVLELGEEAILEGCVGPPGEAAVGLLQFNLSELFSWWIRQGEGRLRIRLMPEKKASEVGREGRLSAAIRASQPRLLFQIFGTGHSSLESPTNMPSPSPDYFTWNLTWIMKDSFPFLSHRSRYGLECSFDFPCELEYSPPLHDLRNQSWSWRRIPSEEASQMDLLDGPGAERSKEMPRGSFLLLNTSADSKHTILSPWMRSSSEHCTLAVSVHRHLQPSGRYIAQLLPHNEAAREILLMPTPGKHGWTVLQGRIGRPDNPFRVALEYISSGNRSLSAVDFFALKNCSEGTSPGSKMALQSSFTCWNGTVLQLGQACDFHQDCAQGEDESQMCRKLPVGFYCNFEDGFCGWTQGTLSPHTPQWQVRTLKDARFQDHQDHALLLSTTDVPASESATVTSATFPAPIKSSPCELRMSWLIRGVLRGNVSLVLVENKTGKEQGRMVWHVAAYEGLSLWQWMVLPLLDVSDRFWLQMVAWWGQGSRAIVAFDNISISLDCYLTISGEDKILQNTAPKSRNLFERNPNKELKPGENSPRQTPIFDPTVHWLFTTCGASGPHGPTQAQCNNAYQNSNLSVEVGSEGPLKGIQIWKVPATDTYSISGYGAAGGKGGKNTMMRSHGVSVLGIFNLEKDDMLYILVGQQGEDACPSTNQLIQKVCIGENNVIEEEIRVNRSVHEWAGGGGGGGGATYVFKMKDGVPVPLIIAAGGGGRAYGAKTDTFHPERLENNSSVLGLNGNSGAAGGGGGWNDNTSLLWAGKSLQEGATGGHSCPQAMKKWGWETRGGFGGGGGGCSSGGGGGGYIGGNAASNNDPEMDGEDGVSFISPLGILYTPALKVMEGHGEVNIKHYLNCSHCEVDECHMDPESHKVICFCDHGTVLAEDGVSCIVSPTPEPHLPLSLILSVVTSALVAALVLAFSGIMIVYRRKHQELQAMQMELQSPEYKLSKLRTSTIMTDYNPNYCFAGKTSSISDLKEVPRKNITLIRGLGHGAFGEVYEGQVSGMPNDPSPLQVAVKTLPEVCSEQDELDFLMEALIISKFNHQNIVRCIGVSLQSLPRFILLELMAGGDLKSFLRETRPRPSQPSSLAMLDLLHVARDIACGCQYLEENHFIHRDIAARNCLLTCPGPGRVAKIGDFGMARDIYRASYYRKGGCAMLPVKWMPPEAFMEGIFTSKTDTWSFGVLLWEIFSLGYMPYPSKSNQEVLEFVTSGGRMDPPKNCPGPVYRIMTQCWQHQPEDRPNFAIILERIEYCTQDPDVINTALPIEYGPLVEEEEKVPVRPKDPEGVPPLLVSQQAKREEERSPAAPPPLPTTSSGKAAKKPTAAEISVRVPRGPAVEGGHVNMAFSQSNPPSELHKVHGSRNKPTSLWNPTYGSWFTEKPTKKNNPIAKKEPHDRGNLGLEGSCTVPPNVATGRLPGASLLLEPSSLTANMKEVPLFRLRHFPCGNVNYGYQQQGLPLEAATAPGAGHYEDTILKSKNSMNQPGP
# Tyrosine-protein kinase ABL2 (Homo sapiens), sequence (P42684 whole entry): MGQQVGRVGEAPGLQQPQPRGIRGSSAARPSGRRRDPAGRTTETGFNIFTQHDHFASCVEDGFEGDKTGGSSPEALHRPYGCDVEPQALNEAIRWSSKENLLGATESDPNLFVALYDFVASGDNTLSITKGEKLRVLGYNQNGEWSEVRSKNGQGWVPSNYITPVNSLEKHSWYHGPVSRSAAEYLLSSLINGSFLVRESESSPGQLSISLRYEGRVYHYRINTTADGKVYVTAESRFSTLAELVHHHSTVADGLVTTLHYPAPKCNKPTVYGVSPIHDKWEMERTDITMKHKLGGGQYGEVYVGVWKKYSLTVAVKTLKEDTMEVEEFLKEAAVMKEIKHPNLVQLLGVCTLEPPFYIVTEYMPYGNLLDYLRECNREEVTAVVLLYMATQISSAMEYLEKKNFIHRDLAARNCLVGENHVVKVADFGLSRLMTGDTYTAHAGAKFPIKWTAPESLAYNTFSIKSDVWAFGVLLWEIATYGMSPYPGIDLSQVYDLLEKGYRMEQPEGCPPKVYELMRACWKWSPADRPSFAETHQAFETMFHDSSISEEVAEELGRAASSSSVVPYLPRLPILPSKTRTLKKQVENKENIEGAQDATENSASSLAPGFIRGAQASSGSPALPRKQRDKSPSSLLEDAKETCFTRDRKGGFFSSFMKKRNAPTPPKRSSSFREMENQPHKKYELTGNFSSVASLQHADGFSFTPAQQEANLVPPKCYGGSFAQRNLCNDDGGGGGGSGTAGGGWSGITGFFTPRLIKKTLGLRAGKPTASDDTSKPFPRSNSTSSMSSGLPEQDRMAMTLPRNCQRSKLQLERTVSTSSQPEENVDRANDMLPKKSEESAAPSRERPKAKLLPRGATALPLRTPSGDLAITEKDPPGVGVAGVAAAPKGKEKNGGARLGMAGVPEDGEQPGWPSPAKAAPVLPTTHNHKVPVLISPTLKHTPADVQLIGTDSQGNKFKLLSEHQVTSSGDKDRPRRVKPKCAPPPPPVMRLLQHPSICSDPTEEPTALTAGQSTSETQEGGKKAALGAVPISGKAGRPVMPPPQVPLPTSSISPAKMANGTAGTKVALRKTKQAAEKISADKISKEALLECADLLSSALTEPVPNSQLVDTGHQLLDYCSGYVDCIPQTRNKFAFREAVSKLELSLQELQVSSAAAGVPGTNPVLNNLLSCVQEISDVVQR
Structure (SMILES),inhibition [1],inhibition [2],inhibition [3],inhibition [4],inhibition [5],inhibition [6],inhibition [7],inhibition [8],inhibition [9],inhibition [10]
CCn1c(-c2nonc2N)nc2c(C#CCN)ncc(OCCCN)c21,1.94%,-2.47%,-2.94%,1.03%,2.03%,-6.6%,-0.9%,-2.47%,-0.76%,7.73%
CCn1c(-c2nonc2N)nc2c(C#CC(C)(C)O)ncc(OC[C@@H]3CCCN3)c21,0.65%,0.65%,-0.13%,1.81%,-0.45%,-0.46%,1.45%,1.42%,2.28%,0.65%
Cc1cc(-c2ccco2)cc(C)c1/C=C/c1cncc(-c2nn[nH]n2)c1,2.45%,1.92%,4.15%,2.83%,4.58%,2.41%,2.74%,2.77%,8.69%,0.06%
Nc1nonc1-c1nc2cnccc2n1C1CCCCC1,-0.01%,-0.51%,2.63%,-0.08%,7.12%,-2.37%,2.16%,1.35%,3.74%,4.13%
COc1cccc(COc2cc(-n3cnc4ccccc43)sc2C(N)=O)c1,0.66%,-1.91%,2.67%,-2.41%,0.81%,-0.33%,2.9%,-0.24%,0.86%,0.14%
CCn1c(-c2nonc2N)nc2c(C#CC(C)(C)O)nc(O[C@@H](CN)c3ccccc3)cc21,4.28%,-0.01%,0.57%,0.27%,5.55%,0.41%,19.6%,1.15%,6.91%,1.96%
COc1cc2c(cc1Nc1nc(Nc3ccsc3C(N)=O)c3cc[nH]c3n1)N(C(=O)CN(C)C)CCC2,2.06%,1.77%,5.17%,1.69%,3.88%,83.9%,85.4%,5.49%,8.21%,22.9%
Fc1ccc(-c2ncn(C3CCNCC3)c2-c2ccnc(Oc3ccccc3)n2)cc1,-0.9%,1.35%,2.58%,-2.46%,-4.75%,-2.73%,-0.15%,-2.93%,-3.16%,-4.72%
COc1cccc(-n2ncc3c(N/N=C/c4ccncc4)ncnc32)c1,85.2%,84.5%,94.9%,69.3%,89%,3.94%,7.96%,47.8%,82.8%,-5.41%
NC(=O)c1sc(-n2cnc3cc(C(F)(F)F)ccc32)cc1OCc1ccccc1Br,1.66%,4.14%,4.68%,3.16%,3.85%,1.22%,1.22%,2.86%,4.58%,-0.22%
NS(=O)(=O)c1ccc(-c2ccc3c(NC(=O)C4CC4)n[nH]c3c2)cc1,15.1%,4.41%,8.81%,8.32%,14.2%,2.73%,3.11%,6.43%,7.09%,-4.27%
NS(=O)(=O)c1ccc(N/C=C2\C(=O)Nc3ccc4ncsc4c32)cc1,41.1%,5.62%,32.9%,8.9%,32.9%,4.55%,15.1%,5.92%,21.8%,-3.83%
CCn1c(-c2nonc2N)nc2c(C#CC(C)(C)O)ncc(OCC3CCNCC3)c21,4.1%,2.44%,5.73%,-2.19%,2.09%,-2.65%,0.19%,-1.08%,-2.22%,-2.5%
COc1cc(C=NNc2ncnc3c2cnn3Cc2ccccc2)ccc1O,61.6%,52.2%,90.8%,40.6%,71.9%,-4.96%,-2.43%,20.3%,49.2%,5.07%
